# Records with an inconclusive call do not appear. The source made the active and inactive calls. Rule for the calls: active = hit-call score of the fitted dose curve at least 0.9, where 1 is the maximum; inconclusive = response in the unintended direction; inactive = score below 0.9.
# Experiment: CCTE_Simmons_MITO_viability: CellTiter-Glo Viability Assessment for CCTE's HepG2 Seahorse XF Respirometric Screening Assay [post-hoc], Simmons Lab (AID 2284007);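 for AC50: cells exposed to chemical for 90 min before the ATP read; actives lower ATP signal relative to DMSO baseline meaning reduced viability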
# Protocol: CCTE_Simmons_MITO is cell-based, respirometric assay using HepG2 cells and a Seahorse XF Analyzer to measure oxygen consumption rates over four temporal phases spanning a total of 72 minutes: pre-injection (pre-treatment), basal (following test compound injection), maximal (following FCCP uncoupler injection), and inhibited (following rotenone/antimycin A injection)CCTE_Simmons_MITO_viability is one of 4 assay components measured from the CCTE_Simmons_MITO assay. It is designed to make measurements of ATP content, a form of viability reporter, as detected with bioluminescence signals by Luciferase-coupled ATP quantitation technology. Data from the assay component CCTE_Simmons_MITO_viability was analyzed at the endpoint, CCTE_Simmons_MITO_viability, in the positive analysis fitting direction relative to DMSO as the negative control and baseline of activity. Using a type of viability reporter, measures of ATP content for loss-of-signal activity can be used to understand the viability. To generalize the intended target to other relatable targets, this assay endpoint is annotated to the cell cycle intended target family, where the subfamily is cytotoxicity.
# Test chemicals were administered as a titrated series of 7 concentrations from 125 nM up to 100 uM [final] for 90 minutes prior to single endpoint detection. Three biological replicates of technical singles were run for every chemical concentration tested. Dimethylsulfoxide [DMSO] was used as the vehicle control. Dichlone [DCNQ] was used as the positive control and was administered as a titrated series of 8 concentrations from 10 nM up to 100 uM [final].
SMILES,outcome,AC50
CC(C)N(C(=O)SCC(Cl)=C(Cl)Cl)C(C)C,inactive,–
CCC(=O)Nc1ccc(Cl)c(Cl)c1,inactive,–
CC[C@H](C)[C@H]1O[C@]2(C=C[C@@H]1C)C[C@@H]1C[C@@H](C/C=C(\C)[C@@H](O[C@H]3C[C@H](OC)[C@@H](O[C@H]4C[C@H](OC)[C@@H](NC)[C@H](C)O4)[C@H](C)O3)[C@@H](C)/C=C/C=C3\CO[C@@H]4[C@H](O)C(C)=C[C@@H](C(=O)O1)[C@]34O)O2,–,86.9 µM (active)
CON=C(C(=O)OC)c1ccccc1CON=C(C)c1cccc(C(F)(F)F)c1,inactive,–
CC(C)=CC1C(C(=O)OCN2C(=O)C3=C(CCCC3)C2=O)C1(C)C (centres undefined),inactive,–
CCOP(=S)(Oc1cnc(C(C)(C)C)nc1)OC(C)C (centres undefined),inactive,–
CSC1=N[C@@](C)(c2ccccc2)C(=O)N1Nc1ccccc1,inactive,–
CCc1cccc(C)c1N(C(=O)CCl)C(C)COC (centres undefined),inactive,–
O=C(O)c1cc(Oc2ccc(C(F)(F)F)cc2Cl)ccc1[N+](=O)[O-],inactive,–
CCCCOC(=O)[C@@H](C)Oc1ccc(Oc2ccc(C#N)cc2F)cc1,inactive,–
N#CSCSC#N,–,67.6 µM (active)
CCCSP(=O)(OCC)SCCC,inactive,–
CCCOCC(=Nc1ccc(Cl)cc1C(F)(F)F)n1ccnc1,–,18.2 µM (active)
O=[N+]([O-])c1cc(C(F)(F)F)c(Cl)c([N+](=O)[O-])c1Nc1ncc(C(F)(F)F)cc1Cl,inactive,–
C[Si](Cn1cncn1)(c1ccc(F)cc1)c1ccc(F)cc1,–,10.3 µM (active)
COP(=O)(OC)OC(Br)C(Cl)(Cl)Br (centres undefined),–,50 µM (active)
C=C(C)[C@H]1Cc2c(ccc3c2O[C@@H]2COc4cc(OC)c(OC)cc4[C@@H]2C3=O)O1,–,13.3 µM (active)
CC1(C(=O)Nc2ccc(O)c(Cl)c2Cl)CCCCC1,inactive,–
CCC(CC)Nc1c([N+](=O)[O-])cc(C)c(C)c1[N+](=O)[O-],inactive,–
C#CCC1=C(C)C(OC(=O)C2C(C=C(C)C)C2(C)C)CC1=O (centres undefined),inactive,–
CCc1cccc(CC)c1N(COC)C(=O)CCl,inactive,–
FC(F)C(F)(F)OCC(Cn1cncn1)c1ccc(Cl)cc1Cl (centres undefined),–,16.9 µM (active)
CC(C1CC1)C(O)(Cn1cncn1)c1ccc(Cl)cc1 (centres undefined),inactive,–
CCOP(=O)(NC(C)C)Oc1ccc(SC)c(C)c1 (centres undefined),inactive,–
